For some of these results: Results with a measured potency or affinity are listed apart.

What all share (design): scale not given: direction of the effect not stated beside the values
The target of assay [1] is Protein translocase subunit SecA (Escherichia coli (strain K12)) (UniProt P10408). The assay is described as follows: Assay to Identify E. coli SecA ATPase Inhibitors. The assay is classed as functional. The settings on record: 30 µM.
Assay [2] deals with T1, Ubiquitin-activating enzyme e1, putative (Leishmania donovani (strain BPK282A1)) (UniProt E9BSI1).
T1 sequence (whole entry): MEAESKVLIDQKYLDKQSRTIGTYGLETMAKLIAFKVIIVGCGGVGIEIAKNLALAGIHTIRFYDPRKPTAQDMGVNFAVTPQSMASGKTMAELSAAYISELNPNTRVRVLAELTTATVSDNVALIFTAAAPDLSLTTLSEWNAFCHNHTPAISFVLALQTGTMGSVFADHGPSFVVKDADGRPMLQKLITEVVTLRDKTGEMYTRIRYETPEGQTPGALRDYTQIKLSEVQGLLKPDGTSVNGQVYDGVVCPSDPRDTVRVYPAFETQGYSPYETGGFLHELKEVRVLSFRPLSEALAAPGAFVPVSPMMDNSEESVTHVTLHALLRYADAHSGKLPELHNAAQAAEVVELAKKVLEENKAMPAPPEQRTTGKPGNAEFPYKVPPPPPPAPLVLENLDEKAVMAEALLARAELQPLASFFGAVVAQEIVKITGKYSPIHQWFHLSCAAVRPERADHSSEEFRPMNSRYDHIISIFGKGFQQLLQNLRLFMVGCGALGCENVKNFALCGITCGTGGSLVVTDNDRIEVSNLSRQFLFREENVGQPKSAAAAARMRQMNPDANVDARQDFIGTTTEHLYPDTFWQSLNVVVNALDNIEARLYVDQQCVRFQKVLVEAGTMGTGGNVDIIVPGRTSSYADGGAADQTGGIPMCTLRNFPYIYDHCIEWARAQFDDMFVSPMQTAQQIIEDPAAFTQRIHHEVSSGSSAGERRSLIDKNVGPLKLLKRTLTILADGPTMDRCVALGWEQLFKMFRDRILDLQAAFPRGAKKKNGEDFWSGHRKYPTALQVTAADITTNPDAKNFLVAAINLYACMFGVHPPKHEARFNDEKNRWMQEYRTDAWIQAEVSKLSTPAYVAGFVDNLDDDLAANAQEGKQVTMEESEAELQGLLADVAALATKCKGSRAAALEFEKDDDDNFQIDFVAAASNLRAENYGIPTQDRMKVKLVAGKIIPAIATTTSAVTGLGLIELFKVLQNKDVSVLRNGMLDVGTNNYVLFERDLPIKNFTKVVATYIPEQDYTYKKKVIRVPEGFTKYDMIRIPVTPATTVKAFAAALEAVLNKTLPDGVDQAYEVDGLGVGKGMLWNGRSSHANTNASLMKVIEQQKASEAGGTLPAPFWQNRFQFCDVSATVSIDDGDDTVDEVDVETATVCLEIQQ
The assay is described as follows: Leishmania donovani Ubiquitin Activating Enzyme (LdE1). The assay is classed as functional. To be noted: 30 µM.

The target in assay [3] is AMP-activated protein kinase, AMPK (Homo sapiens) (UniProt P54646+O43741+P54619+Q9UGJ0+Q9Y478+Q13131+Q9UGI9). Description: AMP-dependent Kinase enzyme assay. An in vitro enzyme assay that detects ADP turnover that is directly proportional to AMPK activity. This uses naive AMPK that is activated during the assay with MK-8722. The settings on record: 30 µM. The format is functional.

In assay [4] the target is Sialic acid-binding Ig-like lectin 9 (Homo sapiens) (UniProt Q9Y336). The assay is described as follows: Hs-Siglec9 ALPHAscreen SOP 20170721. To be noted: 10 µM. On the technique in general: In Alpha technology, singlet oxygen from a donor bead excites a nearby acceptor bead.
Sequence of Sialic acid-binding Ig-like lectin 9 (Homo sapiens) (Q9Y336 whole entry): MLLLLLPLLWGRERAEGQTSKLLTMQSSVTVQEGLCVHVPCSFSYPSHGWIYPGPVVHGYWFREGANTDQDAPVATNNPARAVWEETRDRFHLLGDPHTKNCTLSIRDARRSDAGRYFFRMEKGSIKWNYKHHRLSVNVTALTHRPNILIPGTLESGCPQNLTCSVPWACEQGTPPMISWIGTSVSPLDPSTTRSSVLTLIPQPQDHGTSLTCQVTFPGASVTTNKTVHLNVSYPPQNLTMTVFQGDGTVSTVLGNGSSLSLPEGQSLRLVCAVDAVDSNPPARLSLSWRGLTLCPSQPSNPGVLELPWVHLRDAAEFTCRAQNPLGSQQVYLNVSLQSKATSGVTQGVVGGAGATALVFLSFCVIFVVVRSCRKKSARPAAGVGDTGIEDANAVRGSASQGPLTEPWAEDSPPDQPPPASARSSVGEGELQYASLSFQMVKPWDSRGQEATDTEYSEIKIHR
For assay [5], the system named is Trypanosoma cruzi. The assay is described as follows: Trypanosoma cruzi phosphomannomutase and mannose-1-phosphate guanylyltransferase assay. The assay is classed as functional. To be noted: 10 µM.
The target of assay [6] is T2, Arginase-2, mitochondrial (Homo sapiens) (UniProt P78540).
T2 sequence (whole entry): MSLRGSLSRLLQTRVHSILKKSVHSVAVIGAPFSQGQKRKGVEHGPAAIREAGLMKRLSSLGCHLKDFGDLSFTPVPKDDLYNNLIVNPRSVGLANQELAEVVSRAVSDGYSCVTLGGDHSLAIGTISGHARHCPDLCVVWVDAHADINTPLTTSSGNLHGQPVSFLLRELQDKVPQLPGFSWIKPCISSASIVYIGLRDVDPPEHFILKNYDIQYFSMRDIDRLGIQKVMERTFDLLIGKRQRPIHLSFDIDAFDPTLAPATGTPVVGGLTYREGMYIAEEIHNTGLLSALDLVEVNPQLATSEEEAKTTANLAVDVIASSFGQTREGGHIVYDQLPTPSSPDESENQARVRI
Description: in vitro enzyme assay to detect the production of urea directly proportional to the activity of Arginase II. Further: in the data most compounds retested in dose-response had high values. To be noted: 33.3 µM. The assay is classed as functional.

Assay [7] deals with T3, Proteasome subunit beta (Trypanosoma cruzi) (UniProt O96673).
T3 sequence (whole entry): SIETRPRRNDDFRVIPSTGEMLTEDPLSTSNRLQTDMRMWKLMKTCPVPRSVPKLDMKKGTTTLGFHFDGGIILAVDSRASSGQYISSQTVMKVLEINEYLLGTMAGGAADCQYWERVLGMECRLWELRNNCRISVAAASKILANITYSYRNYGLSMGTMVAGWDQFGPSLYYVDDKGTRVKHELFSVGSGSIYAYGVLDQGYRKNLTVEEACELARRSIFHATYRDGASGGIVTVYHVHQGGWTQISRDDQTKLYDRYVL
Description: Trypanosoma cruzi proteasome chymotrypsin-like activity (TcProtChymo) assay. Further: in the data most compounds retested in dose-response had high values. The format is functional. The settings on record: 9.37 µM.

Assay [8] is filed under the species Homo sapiens. The assay is described as follows: To identify inhibition of the IFN signalling (Jak-Stat) pathway via expression of an eGFP reporter gene under the control of an IFN-stimulated response element (ISRE) containing MxA promoter. The assay is classed as functional. The settings on record: 30 µM. (In general: A reporter such as luciferase makes a cellular process visible.)

Assay [9] addresses T4, Tyrosyl-tRNA synthetase, putative (Trypanosoma cruzi (strain CL Brener)) (UniProt Q4DSP6).
T4 sequence (whole entry): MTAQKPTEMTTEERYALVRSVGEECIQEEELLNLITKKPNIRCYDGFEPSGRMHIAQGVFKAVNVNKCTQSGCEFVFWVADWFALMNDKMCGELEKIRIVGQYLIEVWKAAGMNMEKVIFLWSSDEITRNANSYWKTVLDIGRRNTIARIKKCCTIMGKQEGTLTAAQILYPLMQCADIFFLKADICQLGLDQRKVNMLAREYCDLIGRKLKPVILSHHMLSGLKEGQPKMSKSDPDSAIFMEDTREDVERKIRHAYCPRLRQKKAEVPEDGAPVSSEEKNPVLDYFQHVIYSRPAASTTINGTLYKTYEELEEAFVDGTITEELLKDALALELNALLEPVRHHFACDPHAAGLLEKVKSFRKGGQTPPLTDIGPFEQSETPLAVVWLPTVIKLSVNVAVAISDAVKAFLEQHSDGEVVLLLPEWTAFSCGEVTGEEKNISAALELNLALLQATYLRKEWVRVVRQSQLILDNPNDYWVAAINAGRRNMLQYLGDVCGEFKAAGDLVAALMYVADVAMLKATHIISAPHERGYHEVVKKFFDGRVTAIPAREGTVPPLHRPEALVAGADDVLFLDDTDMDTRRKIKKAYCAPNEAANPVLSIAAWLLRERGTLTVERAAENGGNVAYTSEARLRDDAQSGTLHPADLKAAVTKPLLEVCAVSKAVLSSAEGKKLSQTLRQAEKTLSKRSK
The assay is described as follows: Trypanosoma cruzi tyrosyl tRNA synthetase (TcYRS) _High Tyrosine SOP. Further: in the data most compounds retested in dose-response had high values. The format is functional. To be noted: 30 µM.

In assay [10] the target is T4, Tyrosyl-tRNA synthetase, putative (Trypanosoma cruzi (strain CL Brener)). The assay is described as follows: Trypanosoma cruzi tyrosyl tRNA synthetase (TcYRS) SOP. To be noted: 30 µM. The format is functional.
The target of assay [11] is Chromo domain-containing protein 1 (Saccharomyces cerevisiae (strain ATCC 204508 / S288c) (Baker's yeast)) (UniProt P32657). The assay is described as follows: ScCHD-1 Enzyme Inhibition Assay. Further: in the data most compounds retested in dose-response had high values. The assay is classed as functional. The settings on record: 30 µM.
Sequence of Chromo domain-containing protein 1 (Saccharomyces cerevisiae (strain ATCC 204508 / S288c) (Baker's yeast)) (P32657 whole entry, the tested form may be a part): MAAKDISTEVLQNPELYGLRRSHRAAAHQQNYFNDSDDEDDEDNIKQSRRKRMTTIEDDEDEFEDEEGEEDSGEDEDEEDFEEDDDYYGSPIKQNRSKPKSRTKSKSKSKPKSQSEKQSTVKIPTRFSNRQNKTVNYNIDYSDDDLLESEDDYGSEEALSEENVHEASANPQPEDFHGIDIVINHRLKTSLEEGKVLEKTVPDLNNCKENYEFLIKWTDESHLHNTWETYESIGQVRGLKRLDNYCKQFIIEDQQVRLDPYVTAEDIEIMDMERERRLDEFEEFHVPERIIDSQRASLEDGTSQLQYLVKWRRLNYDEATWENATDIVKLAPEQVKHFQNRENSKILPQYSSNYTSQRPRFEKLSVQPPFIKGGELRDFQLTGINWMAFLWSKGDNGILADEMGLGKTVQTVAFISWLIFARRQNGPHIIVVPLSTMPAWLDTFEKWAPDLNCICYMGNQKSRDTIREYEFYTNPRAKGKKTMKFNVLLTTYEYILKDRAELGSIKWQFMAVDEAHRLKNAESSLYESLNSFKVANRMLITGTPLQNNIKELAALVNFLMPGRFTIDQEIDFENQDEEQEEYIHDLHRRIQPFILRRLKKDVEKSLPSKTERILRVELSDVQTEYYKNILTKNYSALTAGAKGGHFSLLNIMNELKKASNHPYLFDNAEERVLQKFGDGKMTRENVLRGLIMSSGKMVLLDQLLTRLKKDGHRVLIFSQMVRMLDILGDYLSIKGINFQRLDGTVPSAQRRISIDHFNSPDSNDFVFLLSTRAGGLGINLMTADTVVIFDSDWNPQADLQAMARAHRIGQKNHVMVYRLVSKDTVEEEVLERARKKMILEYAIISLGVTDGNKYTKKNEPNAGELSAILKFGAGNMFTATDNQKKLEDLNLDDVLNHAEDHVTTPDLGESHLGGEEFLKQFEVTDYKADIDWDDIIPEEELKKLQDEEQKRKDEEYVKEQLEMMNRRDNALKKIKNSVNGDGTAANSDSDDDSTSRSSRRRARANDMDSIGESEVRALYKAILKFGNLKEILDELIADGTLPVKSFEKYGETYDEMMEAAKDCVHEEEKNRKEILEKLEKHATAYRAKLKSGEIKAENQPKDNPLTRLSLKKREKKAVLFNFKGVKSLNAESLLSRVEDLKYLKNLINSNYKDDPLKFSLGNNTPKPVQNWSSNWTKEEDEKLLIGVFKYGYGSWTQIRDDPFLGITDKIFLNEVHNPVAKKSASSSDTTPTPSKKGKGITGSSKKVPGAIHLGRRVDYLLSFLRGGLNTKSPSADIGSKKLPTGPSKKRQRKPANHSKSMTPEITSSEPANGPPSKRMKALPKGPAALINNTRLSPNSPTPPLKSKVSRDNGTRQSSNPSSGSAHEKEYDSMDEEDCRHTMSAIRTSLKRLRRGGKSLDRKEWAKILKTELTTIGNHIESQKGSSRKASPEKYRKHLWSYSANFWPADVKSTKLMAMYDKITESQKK

Sequence of Protein translocase subunit SecA (Escherichia coli (strain K12)) (P10408 whole entry): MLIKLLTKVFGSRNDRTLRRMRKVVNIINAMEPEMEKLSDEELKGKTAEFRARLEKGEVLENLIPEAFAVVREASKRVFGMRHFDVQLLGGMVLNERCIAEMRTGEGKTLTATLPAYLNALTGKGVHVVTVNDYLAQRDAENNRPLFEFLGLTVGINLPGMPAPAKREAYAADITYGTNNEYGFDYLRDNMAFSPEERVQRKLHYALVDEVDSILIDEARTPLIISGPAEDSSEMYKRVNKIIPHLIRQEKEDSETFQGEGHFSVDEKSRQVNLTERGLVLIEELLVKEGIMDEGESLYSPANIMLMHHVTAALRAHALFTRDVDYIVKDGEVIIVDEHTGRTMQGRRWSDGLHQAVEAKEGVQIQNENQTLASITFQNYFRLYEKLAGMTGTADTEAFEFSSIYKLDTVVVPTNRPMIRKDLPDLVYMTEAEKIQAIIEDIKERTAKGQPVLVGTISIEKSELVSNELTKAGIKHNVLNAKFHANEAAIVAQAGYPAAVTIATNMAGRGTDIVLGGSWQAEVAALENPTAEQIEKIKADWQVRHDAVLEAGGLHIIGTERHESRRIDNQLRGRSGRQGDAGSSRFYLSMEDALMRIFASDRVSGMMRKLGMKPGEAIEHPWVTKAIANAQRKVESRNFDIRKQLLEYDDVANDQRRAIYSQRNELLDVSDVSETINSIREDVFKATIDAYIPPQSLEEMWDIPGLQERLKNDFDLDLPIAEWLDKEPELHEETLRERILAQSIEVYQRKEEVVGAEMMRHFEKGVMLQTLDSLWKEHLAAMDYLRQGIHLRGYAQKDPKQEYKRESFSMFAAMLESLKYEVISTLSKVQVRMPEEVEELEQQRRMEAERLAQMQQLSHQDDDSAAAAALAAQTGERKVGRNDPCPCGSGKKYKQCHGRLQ

As to `COc1cccc(CN(C)C(=O)CN2CCN(c3nccn3C)CC2)c1`, the Percent Effect was -1.77% in [1]; 8% in [2]; -12.7% in assay [3]; 7.67% in assay [4]; 3.99% in assay [5]; 14.1% in assay [6]. The Percent Effect in assay [7] is 20.6%; in [8], 1.29%; in assay [9], 10.4%; in [10] it was 21%; in assay [11] it was -3.45%.
Consider `CC(C)c1ccc(O)c(C(=O)N2CCN(Cc3cscn3)CC2)c1`, for which the Percent Effect was -1.48% in [1]; 16.2% in [2]; 0.162% in assay [3]; 10.1% in [4]; 5.85% in assay [5]; -6.1% in assay [6]. In addition, the Percent Effect in assay [7] was 4.85%; in assay [8], 26.8%; in assay [9], 5.94%; in assay [10], 18.3%; in assay [11], -3.11%.
For the compound `Cc1cccc(C(=O)NCc2ccc(N3CCCCC3)nc2)n1`, the Percent Effect in assay [1] is -0.795%; in assay [2], 13.9%; in assay [3] it was 3.85%; in assay [4], 4.23%; in [5], -2.97%; in assay [6], -1.5%. Further, the Percent Effect in assay [7] was 11.8%; in [8], 24.3%; in assay [9], 8.33%; in [10] it was 15.2%; in assay [11], -1.41%.
Turning to `CC1CCCN(Cc2coc(-c3cccc(F)c3)n2)C1` (stereo not drawn), the Percent Effect was -5.97% in assay [1]; 2.6% in [2]; 8.2% in assay [3]; 7.31% in [4]; 1.31% in [5]; 2.49% in [6]. Besides, the Percent Effect in assay [7] is -0.507%; in [8], 3.77%; in assay [9] it was 5.83%; in [10], 2.44%; in assay [11] it was 0.197%.
For `O=C1CC(c2cccc(O)c2)c2c(c(C(=O)O)cn2-c2ccccc2)N1` (stereo not drawn), the Percent Effect in assay [1] was -3.46%; in assay [2] it was 1.33%; in [3], -385%; in [4] it was 1.46%; in assay [5], -3.34%; in [6], -5.81%. Besides, the Percent Effect is 14.6% in [7]; 7.35% in assay [8]; 0% in [9]; -5.13% in assay [10]; -11.7% in assay [11].
For the compound `Cc1ccc(C(=O)NCCS(C)(=O)=O)c(=O)[nH]1`, the Percent Effect in assay [1] is -3.94%; in assay [2] it was 16.2%; in assay [3] it was -7.64%; in assay [4], -5.87%; in assay [5] it was 4.88%; in assay [6], 10.4%. Moreover, the Percent Effect in assay [7] was 16.1%; in [8], 7.03%; in [9], 9.9%; in [10], 15.8%; in [11], -5.72%.
As for `CN(C)CCO[C@@H]1CC[C@H]2[C@H]1OCCN2C(=O)COc1ccccc1`, the Percent Effect in assay [1] is -2.92%; in assay [2] it was 0%; in assay [3], -3.78%; in assay [4] it was 3.69%; in [5], -0.88%; in assay [6], -27.1%. Besides, the Percent Effect is 17.7% in [7]; 8.7% in [8]; -1.08% in assay [9]; 0% in assay [10]; 1.68% in assay [11].
For the compound `CN(C)C(C(=O)N1CCCC1)c1ccccc1F` (stereo not drawn), the Percent Effect in assay [1] was -2.84%; in assay [2], 1.39%; in [3] it was 3.5%; in assay [4], -3.25%; in assay [5] it was -5.54%; in assay [6] it was 5.3%. Further, the Percent Effect in [7] is 4.74%; in assay [8], -1.68%; in assay [9], 3.16%; in [10], 2.56%; in [11], -0.0422%.

The values are drawn from ChEMBL document CHEMBL3988442, “University of Dundee, Small-Polar-MMV Screening Library” (2021).
